Measurements from PubChem BioAssay (NCATS).
Inconclusive results are not listed. Active and inactive are the calls of the source. Unless noted, calls come from the whole dose curve; as a rule, active = well fitted curve in the direction sought with a large enough effect; inconclusive = small, poorly fitted or top-dose-only effect, or another doubt; inactive = no such curve, though single readings can be large; an effect the other way counts as inactive or inconclusive.

Tests used:
[1] = Confirmation and Secondary Assay for Modulators of Hemoglobin Beta Chain Splicing at IVS2 705 locus (AID 930);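 note: HeLa cells stably expressing the EGFP-705 splicing reporter; % of control where 0% means no effect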
Procedure, shortened: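 Restored EGFP fluorescence after 2-day compound exposure reports splicing correction in IVS2-705 EGFP reporter HeLa cells; positive control was 500 nM splice-blocking PNA oligo. Signal measured as well total peak GFP intensity (488 nm excitation).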

[2] = target: Ubiquitin carboxyl-terminal hydrolase 1 (Homo sapiens) (UniProt O94782); test: Inhibitors of USP1/UAF1: Pilot qHTS (AID 504865); note: nearly all actives have a fitted effect of over 35% in size; note: potency is the fitted concentration of half-maximal effect
Chain of Ubiquitin carboxyl-terminal hydrolase 1 (Homo sapiens) (O94782 whole entry, looked up): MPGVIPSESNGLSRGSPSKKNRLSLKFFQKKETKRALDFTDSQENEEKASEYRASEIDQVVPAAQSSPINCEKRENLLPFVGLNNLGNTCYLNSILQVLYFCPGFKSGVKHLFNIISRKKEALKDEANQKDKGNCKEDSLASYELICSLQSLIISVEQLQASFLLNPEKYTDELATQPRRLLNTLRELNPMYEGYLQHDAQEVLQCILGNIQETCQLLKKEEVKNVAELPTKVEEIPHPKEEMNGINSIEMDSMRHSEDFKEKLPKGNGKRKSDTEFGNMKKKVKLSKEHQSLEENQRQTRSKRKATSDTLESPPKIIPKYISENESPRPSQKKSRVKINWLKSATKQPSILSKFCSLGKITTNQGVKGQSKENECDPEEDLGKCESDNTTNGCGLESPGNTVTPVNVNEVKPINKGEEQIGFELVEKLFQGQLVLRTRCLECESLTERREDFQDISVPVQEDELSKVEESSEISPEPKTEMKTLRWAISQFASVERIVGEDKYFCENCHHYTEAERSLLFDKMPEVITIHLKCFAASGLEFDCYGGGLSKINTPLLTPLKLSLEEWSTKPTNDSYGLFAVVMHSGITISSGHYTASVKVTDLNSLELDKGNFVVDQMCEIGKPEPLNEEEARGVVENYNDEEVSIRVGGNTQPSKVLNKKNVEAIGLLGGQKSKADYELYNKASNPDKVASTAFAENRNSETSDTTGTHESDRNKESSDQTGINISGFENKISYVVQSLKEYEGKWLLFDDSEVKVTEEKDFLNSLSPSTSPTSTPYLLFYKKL
Procedure, shortened: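 USP1/UAF1 complex at 1 nM preincubated 15 min at room temperature with compound, then Ub-Rho substrate added at 150 nM final. Fluorescence (480/540 nm) read kinetically in 50 mM HEPES pH 7.8, 0.5 mM EDTA, 1 mM TCEP, 0.1 mg/ml BSA, 0.01% Tween-20.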

[3] = target: Estrogen receptor (Homo sapiens) (UniProt P03372); test: qHTS assay for small molecule agonists of estrogen receptor alpha signaling (AID 588514; calls by dose curve;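 note: 0% = vehicle only and 100% = reference agonist; nearly all actives have a fitted effect of over 70% in size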)
Chain of Estrogen receptor (Homo sapiens) (P03372 whole entry, looked up): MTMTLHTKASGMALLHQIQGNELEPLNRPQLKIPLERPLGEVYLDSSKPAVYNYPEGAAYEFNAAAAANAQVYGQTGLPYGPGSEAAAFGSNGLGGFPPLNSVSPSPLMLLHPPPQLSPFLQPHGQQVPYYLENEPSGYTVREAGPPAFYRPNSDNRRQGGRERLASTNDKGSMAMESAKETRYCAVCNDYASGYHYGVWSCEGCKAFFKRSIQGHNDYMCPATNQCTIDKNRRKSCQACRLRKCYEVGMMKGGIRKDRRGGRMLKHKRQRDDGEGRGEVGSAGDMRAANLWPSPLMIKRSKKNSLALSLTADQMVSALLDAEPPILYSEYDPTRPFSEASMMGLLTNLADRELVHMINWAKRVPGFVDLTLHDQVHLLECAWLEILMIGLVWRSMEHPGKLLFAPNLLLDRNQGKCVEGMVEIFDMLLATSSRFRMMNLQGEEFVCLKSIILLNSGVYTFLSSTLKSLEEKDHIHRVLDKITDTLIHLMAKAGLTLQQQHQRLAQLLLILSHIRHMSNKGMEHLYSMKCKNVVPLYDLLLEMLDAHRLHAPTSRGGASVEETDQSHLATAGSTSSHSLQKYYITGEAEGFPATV
Procedure, shortened: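 Read-out: CCF4 fluorescence from a beta-lactamase reporter in ER-alpha-UAS-bla HEK 293 cells after 18 hrs of compound exposure at 37 C. Normalized to 20 nM 17-beta-estradiol (100%) and DMSO (0%).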

[4] = target: Androgen receptor (Homo sapiens) (UniProt P10275); test: qHTS assay for small molecule antagonists of androgen receptor signaling (AID 588516; active = well fitted curve in the direction sought with a large enough effect in the signal ratio, with a control signal flat, not every such curve was filed as active; the % refers to the signal ratio; note: % is set by controls: 0 for no effect and ±100 for the full control effect)
Chain of Androgen receptor (Homo sapiens) (P10275 whole entry, looked up): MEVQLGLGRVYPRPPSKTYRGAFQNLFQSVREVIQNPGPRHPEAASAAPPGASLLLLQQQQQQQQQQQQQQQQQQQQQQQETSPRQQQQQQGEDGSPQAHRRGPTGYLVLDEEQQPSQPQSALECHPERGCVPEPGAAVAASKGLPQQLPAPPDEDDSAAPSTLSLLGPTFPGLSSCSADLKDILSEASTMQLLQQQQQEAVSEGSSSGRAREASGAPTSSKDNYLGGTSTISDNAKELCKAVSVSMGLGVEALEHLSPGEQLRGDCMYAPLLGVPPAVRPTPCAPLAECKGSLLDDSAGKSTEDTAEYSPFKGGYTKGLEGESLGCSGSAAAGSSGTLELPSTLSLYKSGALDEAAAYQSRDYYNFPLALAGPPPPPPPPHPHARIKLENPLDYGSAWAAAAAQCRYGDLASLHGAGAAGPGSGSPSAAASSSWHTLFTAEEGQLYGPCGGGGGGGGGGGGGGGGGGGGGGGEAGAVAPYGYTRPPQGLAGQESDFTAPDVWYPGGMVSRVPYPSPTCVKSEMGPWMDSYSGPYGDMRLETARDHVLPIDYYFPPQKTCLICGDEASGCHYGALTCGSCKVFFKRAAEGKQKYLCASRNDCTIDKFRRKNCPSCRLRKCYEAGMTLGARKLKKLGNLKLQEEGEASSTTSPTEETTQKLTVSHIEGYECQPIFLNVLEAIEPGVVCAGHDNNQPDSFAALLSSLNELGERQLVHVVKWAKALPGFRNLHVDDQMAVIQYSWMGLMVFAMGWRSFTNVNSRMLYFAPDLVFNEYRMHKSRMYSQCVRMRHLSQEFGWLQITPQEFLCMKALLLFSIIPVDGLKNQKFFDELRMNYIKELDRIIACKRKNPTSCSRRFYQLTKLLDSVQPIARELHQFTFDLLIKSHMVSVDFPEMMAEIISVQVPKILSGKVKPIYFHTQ
Procedure, shortened: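 AR-UAS-bla GripTite HEK 293 cells (2000/well) treated with compound titrations plus 10 nM R1881 for 16 h at 37C. Beta-lactamase read by CCF4 FRET (460/530 nm); IC50 from Hill fits, normalized to R1881 and DMSO control wells.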

[5] = target: Bile acid receptor (Homo sapiens) (UniProt Q96RI1); test: qHTS assay for small molecule antagonists of farnesoid X receptor signaling (AID 588526; calls by dose curve; note: % is set by controls: 0 for no effect and ±100 for the full control effect)
Procedure, shortened: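 Antagonist mode: titrated compounds tested against chenodeoxycholic acid stimulation (normalized to 50 uM CDCA and DMSO) in GeneBLAzer HEK293T cells for 16 h. Beta-lactamase read by CCF4 fluorescence; IC50 from Hill fits.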

[6] = target: Glucocorticoid receptor (Homo sapiens) (UniProt P04150); test: qHTS assay for small molecule agonists of glucocorticoid receptor signaling (AID 588532; active = well fitted curve in the direction sought with a large enough effect in the signal ratio, with a control signal flat; the % refers to the signal ratio;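 note: 100% = dexamethasone at 0.1 µM and 0% = DMSO only wells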); details: HeLa MMTV-bla, beta-lactamase ratio, agonist, 18 h; stronger effect = higher value; percent of dexamethasone control, DMSO zero
Chain of Glucocorticoid receptor (Homo sapiens) (P04150 whole entry, looked up, the tested form may be a part): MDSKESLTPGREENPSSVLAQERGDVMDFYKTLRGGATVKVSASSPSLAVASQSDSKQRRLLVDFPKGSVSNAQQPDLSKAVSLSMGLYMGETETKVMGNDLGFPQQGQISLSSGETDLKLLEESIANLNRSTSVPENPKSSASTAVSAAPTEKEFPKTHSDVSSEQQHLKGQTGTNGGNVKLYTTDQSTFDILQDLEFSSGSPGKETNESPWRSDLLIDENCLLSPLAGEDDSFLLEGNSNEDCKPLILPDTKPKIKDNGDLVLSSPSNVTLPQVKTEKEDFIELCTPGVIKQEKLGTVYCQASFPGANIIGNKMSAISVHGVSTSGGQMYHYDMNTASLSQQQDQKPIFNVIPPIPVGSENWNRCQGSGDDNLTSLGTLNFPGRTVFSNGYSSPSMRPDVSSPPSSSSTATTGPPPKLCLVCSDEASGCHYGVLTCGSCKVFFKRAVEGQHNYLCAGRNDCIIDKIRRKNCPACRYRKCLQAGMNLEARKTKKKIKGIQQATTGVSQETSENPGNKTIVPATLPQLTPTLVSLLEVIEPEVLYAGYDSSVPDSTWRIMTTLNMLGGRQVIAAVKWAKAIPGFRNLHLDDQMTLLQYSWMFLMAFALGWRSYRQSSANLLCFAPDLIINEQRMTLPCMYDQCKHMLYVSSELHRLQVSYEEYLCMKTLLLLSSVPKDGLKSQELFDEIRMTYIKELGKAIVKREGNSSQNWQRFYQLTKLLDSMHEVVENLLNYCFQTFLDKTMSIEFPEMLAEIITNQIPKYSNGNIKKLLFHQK
Procedure, shortened: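 HeLa GRE-bla reporter cells; 18 h compound exposure at 37 C; 2 h CCF4 loading at room temperature; fluorescence at 460 and 530 nm; EC50 by Hill equation.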

[7] = qHTS assay for small molecule antagonists of peroxisome proliferator-activated receptor delta signaling (AID 588535; active = well fitted inhibition curve with a large enough effect in the signal ratio, with a control signal flat, not every such curve was filed as active; the % refers to the signal ratio;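 for max response: cells co-treated with a PPAR-delta agonist as stimulator during compound exposure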); details: HEK293T PPARd-UAS-bla, beta-lactamase FRET ratio, 18 h; 460 nm channel
Procedure, shortened: (§1)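 Beta-lactamase reporter read-out (405 nm excitation, 460/530 nm emission) after CCF4 loading for 2 hrs at RT. HEK293T PPAR-delta-UAS-bla cells, 2% charcoal/dextran FBS, compounds for 18 hrs at 37 C. Hill fit gave IC50 and efficacy.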

[8] = target: Peroxisome proliferator-activated receptor delta (Homo sapiens) (UniProt Q03181); test: as above
Chain of Peroxisome proliferator-activated receptor delta (Homo sapiens) (Q03181 whole entry, looked up): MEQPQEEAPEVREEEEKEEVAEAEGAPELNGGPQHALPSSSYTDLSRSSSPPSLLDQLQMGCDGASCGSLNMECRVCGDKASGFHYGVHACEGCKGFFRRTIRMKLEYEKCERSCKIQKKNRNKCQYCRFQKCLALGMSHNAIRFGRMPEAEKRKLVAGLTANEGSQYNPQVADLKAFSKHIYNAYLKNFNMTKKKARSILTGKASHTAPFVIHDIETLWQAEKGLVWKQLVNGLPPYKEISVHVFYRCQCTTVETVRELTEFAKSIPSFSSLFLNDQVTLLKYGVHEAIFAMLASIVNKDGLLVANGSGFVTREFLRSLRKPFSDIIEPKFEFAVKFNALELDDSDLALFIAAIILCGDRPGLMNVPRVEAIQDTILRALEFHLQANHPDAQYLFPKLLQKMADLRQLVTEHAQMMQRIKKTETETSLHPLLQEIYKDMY
Procedure, shortened: as §1

[9] = target: Peroxisome proliferator-activated receptor gamma (Homo sapiens) (UniProt P37231); test: qHTS assay for small molecule agonists of peroxisome proliferator-activated receptor gamma signaling (AID 588536; active = well fitted curve in the direction sought with a large enough effect in the signal ratio, with a control signal flat, not every such curve was filed as active; the % refers to the signal ratio;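 note: 0% = DMSO basal wells and 100% = rosiglitazone at 2 µM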)
Chain of Peroxisome proliferator-activated receptor gamma (Homo sapiens) (P37231 whole entry, looked up): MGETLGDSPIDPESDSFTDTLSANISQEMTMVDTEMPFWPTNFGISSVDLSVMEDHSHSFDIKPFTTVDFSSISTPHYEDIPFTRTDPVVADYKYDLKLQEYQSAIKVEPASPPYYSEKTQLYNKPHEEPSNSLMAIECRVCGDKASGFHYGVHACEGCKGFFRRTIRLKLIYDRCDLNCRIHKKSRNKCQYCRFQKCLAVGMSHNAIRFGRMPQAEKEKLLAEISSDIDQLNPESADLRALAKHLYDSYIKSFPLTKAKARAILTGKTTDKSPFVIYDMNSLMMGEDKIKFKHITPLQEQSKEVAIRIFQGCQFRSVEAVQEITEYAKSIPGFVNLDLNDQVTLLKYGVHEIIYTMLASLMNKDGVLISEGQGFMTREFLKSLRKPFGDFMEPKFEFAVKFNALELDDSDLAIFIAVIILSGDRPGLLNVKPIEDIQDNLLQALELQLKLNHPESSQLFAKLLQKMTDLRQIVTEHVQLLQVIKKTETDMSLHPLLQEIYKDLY
Procedure, shortened: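 This is an agonist-mode beta-lactamase reporter assay in HEK293 PPAR-gamma-UAS-bla cells with 1% charcoal/dextran FBS. Compound titrations ran 16 h at 37 C before CCF4 detection. EC50 and efficacy are Hill fits scaled to 2 uM rosiglitazone (100%) and DMSO basal.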

[10] = target: Vitamin D3 receptor (Homo sapiens) (UniProt P11473); test: qHTS assay for small molecule antagonists of vitamin D receptor signaling (AID 588541; calls by dose curve;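 note: receptor activated by calcitriol during compound treatment; % is set by controls: 0 for no effect and ±100 for the full control effect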)
Chain of Vitamin D3 receptor (Homo sapiens) (P11473 whole entry, looked up): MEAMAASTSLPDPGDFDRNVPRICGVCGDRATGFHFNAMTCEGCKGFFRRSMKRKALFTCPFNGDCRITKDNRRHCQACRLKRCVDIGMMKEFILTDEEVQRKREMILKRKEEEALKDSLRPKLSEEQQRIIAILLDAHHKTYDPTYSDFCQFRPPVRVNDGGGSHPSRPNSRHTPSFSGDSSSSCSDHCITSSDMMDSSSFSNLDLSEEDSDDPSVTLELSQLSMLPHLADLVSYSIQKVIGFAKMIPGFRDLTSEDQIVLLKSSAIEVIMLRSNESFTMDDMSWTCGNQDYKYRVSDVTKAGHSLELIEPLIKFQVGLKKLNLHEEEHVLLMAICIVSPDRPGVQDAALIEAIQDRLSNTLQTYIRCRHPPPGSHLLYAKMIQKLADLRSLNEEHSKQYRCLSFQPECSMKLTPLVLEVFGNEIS
Procedure, shortened: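 VDR-UAS-bla HEK293T cells in 2% charcoal-stripped FBS were stimulated with 1-alpha,25-dihydroxyvitamin D3 (3 nM final) plus compound for 16 h at 37 C. The beta-lactamase CCF4 readout was normalized to 50 nM agonist and DMSO, and Hill fits gave IC50.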

[11] = target: Vitamin D3 receptor (Homo sapiens) (UniProt P11473); test: qHTS assay for small molecule agonists of vitamin D receptor signaling (AID 588543; calls by dose curve;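 note: 0% = DMSO basal and 100% = reference agonist control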)
Procedure, shortened: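 VDR-UAS-bla HEK293T cells, 2000/well, 2% charcoal-stripped FBS; compound titration 16 h at 37 C; CCF4 beta-lactamase ratio read. Normalized to 50 nM 1-alpha,25-dihydroxyvitamin D3 (100%) and DMSO; Hill fit gives EC50, efficacy.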

[12] = target: Luciferin 4-monooxygenase (Photinus pyralis) (UniProt P08659); test: Biochemical firefly luciferase enzyme assay for NPC (AID 624030);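 note: purified P. pyralis luciferase at 10 nM with luciferin and ATP substrate; 0% = DMSO and -100% = full luciferase inhibition by PTC124 control; nearly all actives have a fitted effect of over 70% in size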
Chain of Luciferin 4-monooxygenase (Photinus pyralis) (P08659 whole entry, looked up): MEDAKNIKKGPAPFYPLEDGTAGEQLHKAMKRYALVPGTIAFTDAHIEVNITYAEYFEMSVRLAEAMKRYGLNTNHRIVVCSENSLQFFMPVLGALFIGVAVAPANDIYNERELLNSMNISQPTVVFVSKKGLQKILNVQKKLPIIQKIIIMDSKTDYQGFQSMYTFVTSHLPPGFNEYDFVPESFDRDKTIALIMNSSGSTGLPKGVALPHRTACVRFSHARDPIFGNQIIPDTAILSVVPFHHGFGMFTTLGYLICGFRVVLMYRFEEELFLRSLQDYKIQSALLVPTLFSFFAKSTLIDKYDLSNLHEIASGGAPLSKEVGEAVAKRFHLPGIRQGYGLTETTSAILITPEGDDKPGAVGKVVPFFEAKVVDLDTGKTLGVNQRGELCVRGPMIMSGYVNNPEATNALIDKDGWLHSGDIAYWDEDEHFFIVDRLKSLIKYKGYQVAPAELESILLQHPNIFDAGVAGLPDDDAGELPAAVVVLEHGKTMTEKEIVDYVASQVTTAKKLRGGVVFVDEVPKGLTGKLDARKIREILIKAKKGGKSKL
Procedure, shortened: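 Purified P. pyralis luciferase at 10 nM in 50 mM Tris Acetate (final), luminescence read within 5 minutes of enzyme addition to compounds. Activity normalised to PTC124 versus DMSO; concentration-response curves classed by r2, magnitude and activity.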

[13] = qHTS assay for environmental chemicals that activate the Aryl hydrocarbon Receptor (AhR) signaling pathway (AID 651777); details: 1A2-DRE human hepatoma cells, luciferase, 24 h; activation: stronger effect = higher value; note: % of control where 0% means no effect; nearly all actives have a fitted effect of over 15% in size
Procedure, shortened: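 Luminescence (One-Glo, 30 min, room temperature) reports AhR-driven luciferase in stably transfected human hepatoma cells bearing DRE and CYP1A2 promoter. Cells (1,200/well) were treated with compound for 24 hr at 37 C in qHTS format.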

[14] = qHTS assay for small molecule agonists of the antioxidant response element (ARE) signaling pathway measured by Nrf2-dependant transcriptional activity (AID 720636; active = well fitted curve in the direction sought with a large enough effect in the repeat runs; an effect the other way counts as inactive or inconclusive; note: % of control where 0% means no effect)
Procedure, shortened: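 Nrf2-dependent transcription read as ONE-Glo luciferase signal from ARE-luc HepG2 reporter cells after 16 hr compound treatment at 37 C, 5% CO2, in assay medium with 1% dialyzed FBS.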

[15] = qHTS assay for small molecule agonists of the antioxidant response element (ARE) signaling pathway measured by Nrf2-dependant transcriptional activity - cell viability counter screen (AID 720653; active = well fitted curve in the direction sought with a large enough effect in the repeat runs; an effect the other way counts as inactive or inconclusive; note: % is set by controls: 0 for no effect and ±100 for the full control effect); details: ARE-bla HepG2 viability, CellTiter-Glo ATP luminescence, 16 h; max response: stronger effect = lower value
Procedure, shortened: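 ARE-bla HepG2 cells treated with compounds for 16 h at 37C; this counter screen measures viability as intracellular ATP by CellTiter-Glo luminescence after 30 min at room temperature.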

[16] = qHTS assay for cell viability of HEK293 cells (AID 743288); details: ATP luminescence (CellTiter-Glo), 18 h; max response: stronger effect = lower value; note: % is set by controls: 0 for no effect and ±100 for the full control effect; nearly all actives have a fitted effect of over 50% in size
Procedure, shortened: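 Steps: plate 2,000 parental HEK293 cells per well; incubate ≥5 h, 37 C; add compounds in DMSO; incubate 18 h, 37 C; add CellTiter-Glo; wait 30 min at room temperature; read luminescence.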

[17] = qHTS assay for cell viability of the p53RE-bla HCT-116 cell line (AID 743292); note: % is set by controls: 0 for no effect and ±100 for the full control effect; nearly all actives have a fitted effect of over 55% in size
Procedure, shortened: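 ATP-based luminescent viability (CellTiter-Glo, 30 min RT) after 16 h compound treatment at 37 C of p53RE-bla HCT-116 cells, seeded at 4,000 cells/well and rested 5 h before dosing.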

[18] = target: Nuclear receptor subfamily 1 group I member 2 (Rattus norvegicus) (UniProt Q9R1A7); test: qHTS assay for small molecule activators of the rat pregnane X receptor (rPXR) signaling pathway (AID 651751; call rule not given here; note: 0% is about no effect); details: rPXR reporter cells, luciferase (One-Glo), 24 h
[19] = qHTS assay for small molecule activators of the human pregnane X receptor (PXR) signaling pathway (AID 720659; call rule not given here; note: 0% is about no effect)
[20] = AP1 Signaling Pathway (AID 357; active = well fitted curve in either direction with a large enough effect, not every such curve was filed as active); details: ME-180 AP-1-bla reporter, EGF-induced, beta-lactamase ratio, 5 h; at 17.2 µM (top of the series) unless noted
Procedure, shortened: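 Cells are seeded overnight, exposed to compound titrations and an EC50 level of EGF for 5 hours at 37 °C, then loaded with CCF4 dye for 2.5 hours. Beta-lactamase activity under the AP-1 element is read as a blue/green ratio.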

[21] = Stat Signaling Pathway (AID 446; active = well fitted curve in either direction with a large enough effect, not every such curve was filed as active); details: ME-180 SIE beta-lactamase reporter, IL-6 stimulated, 5 h; at 17.2 µM (top of the series) unless noted
Procedure, shortened: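 FRET read-out (405 nm excitation, 460/530 nm emission) of a beta-lactamase reporter under a STAT-inducible element in ME-180 cervical carcinoma cells. Cells with compound receive 40 pM IL-6 for 5 h. Values are normalised to AC90 stimulation and AC90 JAK-inhibitor controls.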

[22] = target: Glucocorticoid receptor (Homo sapiens) (UniProt P04150); test: GR-GFP Redistribution (AID 450;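 active = compounds whose dose series gives a full or clear partial fitted curve of increased nuclear translocation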; note: potency is the fitted concentration of half-maximal effect)
[23] = qHTS for Inhibitors of the vitamin D receptor (VDR): Hit Validation using a Texas Red Assay (AID 602201); details: VDR coregulator binding, Texas Red fluorescence polarization; agonist-bound VDR ligand-binding domain; note: potency is the fitted concentration of half-maximal effect
Procedure, shortened: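 Fluorescence polarization with 1.5 uM VDR-LBD, LG19078 and 7 nM Texas Red (final). After 2 hours at ambient temperature, read at Ex 595 nm/Em 615 nm.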

[24] = qHTS Assay for Identification of Small Molecule Agonists for Hypoxia Response Element Signaling Pathway (AID 914; active = well fitted activation curve with a large enough effect in the signal ratio, with a control signal flat, not every such curve was filed as active; the % refers to the signal ratio; note: % of control where 0% means no effect); details: ME-180 (cervical carcinoma) HRE-bla reporter, beta-lactamase ratio, CoCl2, 17 h; activation: stronger effect = higher value
Procedure, shortened: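 AC50 values come from titration-series %Activity, taken as the 460/530nm ratio of CCF4 fluorescence (excitation 405nm). CellSensor HRE-bla ME-180 cells were treated 17 hours at 37 C with compound plus an EC50 level of CoCl2.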

Cc1cc(C(C)(C)CC(C)(C)C)ccc1OCCOCC[N+](C)(C)Cc1ccccc1
14.2%: max response [7]
active: Potency [2] 35.5 µM
inactive: Potency [1] | outcome [3] | outcome [4] | Potency [5] | activation [6] -7.21% | outcome [8] | outcome [9] | Potency [10] | outcome [11] | Potency [12] | activation [13] 0.146% | Potency [14] | max response [15] -8.26% | max response [16] -29.5% | Potency [17] | max response [18] -12.4% | outcome [19]

CCCCCCCCN[C@@H](C)[C@H](O)c1ccc(SC(C)C)cc1
inactive: Potency [2]

CC(C)Oc1ccc(C(=O)CCN2CCCCC2)cc1
active: Potency [23] 3.98 µM
inactive: activity change, negative = inhibition [20] -9.61% | activity, negative = inhibition [21] -10.9% | Potency [22] > 20.6 µM

CCOC(=O)c1[nH]c2ccc(OC)cc2c1NC(=O)CCN1CCC(C)CC1
inactive: activity change, negative = inhibition [20] 8.62% | activity, negative = inhibition [21] 8.76% | Potency [22] > 20.6 µM | activation [24] -29.8%
